Laboratory results as given in PubChem BioAssay AID1209 (Sanford-Burnham Center for Chemical Genomics, 2008).
Hit rate of the full screen: of about 190,000 compounds, about 810 (0.43%) were called active. The sample holds actives, similar compounds and a random draw of the others, so the mix is not that of the screen. A number with no mark means an inactive call. Cut-off read from the data, not from the text of the source: active = inhibition above about 50%; inactive = the rest.

What follows are molecules tested against Mannose-6-phosphate isomerase (Homo sapiens) (UniProt P34949) (assay: MPI enzyme activity inhibition – biochemical, fluorescence intensity, coupled assay, primary screen (AID 1209;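 note: plate controls were DMSO vehicle for no effect and wells lacking substrate for full effect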)). Conditions: purified PMI enzyme, at 20 µM, active compounds read high.
Chain of Mannose-6-phosphate isomerase (Homo sapiens) (P34949 whole entry, looked up): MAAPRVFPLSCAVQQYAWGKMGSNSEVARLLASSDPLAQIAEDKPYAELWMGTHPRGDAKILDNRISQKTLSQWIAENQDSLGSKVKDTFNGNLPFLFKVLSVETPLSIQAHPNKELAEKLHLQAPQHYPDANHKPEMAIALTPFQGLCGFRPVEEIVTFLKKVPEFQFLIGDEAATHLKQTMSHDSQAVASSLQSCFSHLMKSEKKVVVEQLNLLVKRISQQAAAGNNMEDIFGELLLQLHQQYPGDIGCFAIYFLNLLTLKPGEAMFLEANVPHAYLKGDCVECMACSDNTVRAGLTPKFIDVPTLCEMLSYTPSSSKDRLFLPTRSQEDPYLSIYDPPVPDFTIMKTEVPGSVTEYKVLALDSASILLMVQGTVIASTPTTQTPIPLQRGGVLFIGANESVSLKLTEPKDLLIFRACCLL
For `CN(C(=S)Nc1ccc(Oc2ccccc2)cc1)c1ccc(O)cc1`, the inhibition was 64% (active). With `Cc1ccccc1CNC(=O)Cc1cccs1` the inhibition was 2%. `CC(=O)c1c(C)nc(-c2ccc(OCC(=O)Nc3ccccc3)cc2)n1O` was tested, and the inhibition was -7.9%. Work on `COc1ccc(OC)c(-n2nnnc2SCC(=O)Nc2ccc3c(c2)OCCO3)c1` yielded an inhibition of 14.4%. Work on `NC(=S)N/N=C/c1ccccc1` yielded an inhibition of 11.4%. For `Cc1ccc2c(c1)cc(CN(Cc1ccco1)S(=O)(=O)c1ccccc1)c1nnnn12`, the inhibition was 72.3% (active). Molecule `COCCCNC(=S)N1CCN(c2ccc([N+](=O)[O-])cc2)CC1` has an inhibition of 5%. Work on `CCOc1ccc(NC(=S)Nc2cccnc2)cc1` yielded an inhibition of 27.8%. With `CC(C)C(=O)NCCc1nc2ccccc2n1CCOc1ccccc1` the inhibition was -1.6%. `Clc1ccc(N=c2ssnc2Cl)cc1` was tested, and the inhibition was 78.7% (active). For `O=C(/C=C/Sc1ncn[nH]1)c1ccc(Cl)cc1`, the inhibition was 50.3% (active). For `O=C(Nc1nc2ccccc2[nH]1)C1CCCC1`, the inhibition was 4.1%. `C[C@@H]1C=C(C(=O)O)O[C@H](OCc2ccc(CO)cc2)C1` showed an inhibition of 6%. In the case of `NC(=O)C1CCN(C(=S)c2ccc(-c3ccc(Br)cc3)o2)CC1`, the inhibition is reported as -10%. Work on `CCc1nnc(NC(=O)CSc2nnc(CNc3ccc(Cl)cc3)o2)s1` yielded an inhibition of 9.1%. Molecule `O=c1[nH]n(-c2ccccc2)c(=O)c2ccccc12` has an inhibition of 6.7%. For `O=C(CSc1nc2c(sc3ccccc32)c(=O)n1CCO)NCC1CCCO1` (stereo not drawn), the inhibition was 54% (active). Work on `COc1cc(/C=N/NC(=O)C(Cc2c[nH]c3ccccc23)NC(=O)OCC(C)C)cc([N+](=O)[O-])c1OCc1ccccc1` (stereo not drawn) yielded an inhibition of 13.6%. `O=C(/C=C/c1ccc(S(=O)(=O)NCc2ccco2)cc1)NCc1cccc(Cl)c1` gave an inhibition of 0.4%. `Cc1cc(O)cc(O[C@H]2OC(CO)[C@H](O)[C@@H](O)[C@H]2O)c1` (stereo partly drawn) showed an inhibition of 1.9%. Work on `COc1cc2cc(CN(CCc3cccc(C)c3)C(=S)NCCCN3CCOCC3)c(=O)[nH]c2cc1OC` yielded an inhibition of 10.1%. Work on `Cc1cc(C)cc(-n2cc(C(=O)O)c(=O)cc2C)c1` yielded an inhibition of 5.3%. `CCOC(=O)C1CCCN(Cc2cc(=O)oc3cc(C)ccc23)C1` (stereo not drawn) showed an inhibition of -10.2%. `O=C(c1cccnc1)N1CCN(c2ccc(Cl)cc2)CC1` gave an inhibition of -6.6%. Work on `O=C(Cc1ccccc1)NCc1ccccn1` yielded an inhibition of -4.7%. `Cc1ccc2cc(C=O)c(Cl)nc2c1` was tested, and the inhibition was 37.4%. Work on `Cc1ccc(-n2c(N)c(C(=O)N3CCOCC3)sc2=S)cc1` yielded an inhibition of 36.2%. For `CCOC(=O)c1c(NC(=O)CCl)sc(C(=O)N(CC)CC)c1C`, the inhibition was -11.1%. Molecule `CCOC(=O)CSc1nc2ccccc2c(=O)n1CC1COc2ccccc2O1` (stereo not drawn) has an inhibition of -3.8%. `COC(=O)C1Sc2[nH]c(=O)sc2C2c3ccccc3OC(=O)C12` (stereo not drawn) showed an inhibition of 10.6%. For `Cc1ccc(NC(=O)/C(=C/c2cccc([N+](=O)[O-])c2)NC(=O)C2CCCCC2)cc1`, the inhibition was 14%. `CCOc1ccccc1N1CCN(c2nc(N)c(C#N)c(CC#N)c2C#N)CC1` gave an inhibition of 12.6%. For `COc1ccccc1NS(=O)(=O)c1cc(NC(=O)CCC2CCCC2)ccc1N1CCOCC1`, the inhibition was 2.1%. For `Cc1sc2nc(CSc3n[nH]c(N)n3)[nH]c(=O)c2c1C`, the inhibition was -10.2%. `COc1ccc(N/C=C2/CCCCC2=O)cc1` gave an inhibition of 18.1%. In the case of `FC(F)Oc1ccc(NC(=S)NN2CCOCC2)cc1`, the inhibition is reported as -3.1%. For `COC(=O)c1ccccc1NC(=O)COC(=O)/C=C/c1ccco1`, the inhibition was -15%. With `C/C(=N\NC(=O)c1ccc([N+](=O)[O-])cc1)c1c(O)cc(C)oc1=O` the inhibition was -40.7%. `CCOC(=O)C1CCN(S(=O)(=O)Cc2ccccc2)CC1` showed an inhibition of -11.2%. For `CCOC(=O)c1sc(/N=C/c2ccc(O)cc2O)cc1C`, the inhibition was 28.9%. `CC1=C(C(N)=O)C(c2cccs2)NC(=S)N1` (stereo not drawn) gave an inhibition of -11.8%. For `CCCC(=O)N1c2ccccc2C(=C2SC(C(=O)OC)=C(C(=O)OC)S2)C(=S)C1(C)C`, the inhibition was 62.1% (active). In the case of `C=CC[n+]1ccc(/C=C2\C=Cc3cc(C)ccc3N2CC)c2ccccc21`, the inhibition is reported as 64.5% (active). `CC(=O)Nc1ccc(C(=S)NCc2ccco2)cc1` was tested, and the inhibition was 9.7%. Molecule `CC1(C)NC(=O)N(CCOCCOc2ccccc2-c2ccccc2)C1=O` has an inhibition of -2.9%. Molecule `Cc1nnc(NC(=O)c2ccc3ccccc3n2)s1` has an inhibition of -23.8%. In the case of `CC(C)N(C(=O)Nc1ccc2nccnc2c1)C(C)C`, the inhibition is reported as 65.4% (active). With `COc1ccc(C2CC2/C(C)=N/OC(=O)c2cccs2)cc1` (stereo not drawn) the inhibition was -5.4%. In the case of `O=C(COC(=O)c1cccnc1Cl)Nc1ccccc1OC(F)F`, the inhibition is reported as -0.4%. Work on `CC[n+]1c(/C=C/Nc2ccccc2)oc2ccccc21` yielded an inhibition of 1.7%. `COc1ccc(N2CCC(CNC(=O)Nc3ccccc3)C2)cc1` (stereo not drawn) was tested, and the inhibition was 74.5% (active). Molecule `NNC(=O)COc1ccc(F)cc1` has an inhibition of 15.9%. `Cc1oc2c(c1C(=O)N1CCC(C)CC1)C(=O)c1ccccc1C2=O` was tested, and the inhibition was 1.3%. `Fc1ccc(-n2[nH]nnc2=S)cc1N1CCCC1` gave an inhibition of -13.3%. `Cc1ccc(C)c(N2CCN(C(c3ccc(N(C)C)cc3)c3nnnn3C(C)(C)C)CC2)c1` (stereo not drawn) showed an inhibition of 12.6%. For `CCCCCCCNC(=O)COc1ccc2c(c1)C(=O)CC(C)(C)O2`, the inhibition was 2.9%. In the case of `COc1cc(C(=O)O/N=C2\C=CC(=O)C=C2C)cc(OC)c1OC`, the inhibition is reported as 46.4%. Work on `COc1ccccc1/C=N/NC(=O)COCC(=O)N/N=C/c1ccccc1OC` yielded an inhibition of 12.7%. `Cc1ccc(COc2ccc(Br)cc2/C=N/O)cc1` was tested, and the inhibition was 19.7%. For `COc1ccc(NS(=O)(=O)c2ccc(N3CCOCC3)c(NC(=O)c3ccccc3Cl)c2)cc1`, the inhibition was -2.5%. `Cc1ccc(C(=O)CSc2n[nH]c(C)n2)cc1` was tested, and the inhibition was 48.5%. `Cc1cc(C)n2cc(CSc3ccccn3)nc2n1` was tested, and the inhibition was -5.1%. Work on `Cc1cccc(N=Cc2cc3c(cc2[N+](=O)[O-])OCO3)c1` yielded an inhibition of 49.7%. For `CCCCCCCCc1nnc(NC(=O)c2ccco2)s1`, the inhibition was 2.7%. With `CCN(CC)c1ccc(NC(=S)Nc2ccc(F)cc2)cc1` the inhibition was 53.4% (active). `COc1ccc(-c2nc(N)n[nH]2)cc1OC` showed an inhibition of 2.2%. `COc1cc(CNc2ccc(CNc3ncn[nH]3)cc2)ccc1OCC(=O)NC(C)(C)C` was tested, and the inhibition was 0.6%. `CCOC(=O)C1=C(C)N(C)C(=O)NC1c1cc2c(cc1[N+](=O)[O-])OCO2` (stereo not drawn) showed an inhibition of 35.3%. In the case of `NC(=O)[C@@H]1CCNc2c(I)cc([N+](=O)[O-])cc2C(=O)N[C@@H](CO)C(=O)N[C@@H](Cc2ccc(O)cc2)C(=O)N1`, the inhibition is reported as -42.9%. In the case of `O=C(N/N=C/c1ccncc1)c1nc(-c2ccccc2)n2c1CCCCC2`, the inhibition is reported as 5.7%. `CN(CCO)c1nc(N)c2c(N)nc3c(c2c1C#N)CC(=O)N3Cc1cccs1` was tested, and the inhibition was 13.6%. With `CCCCNC(=O)CC1S/C(=N/N=C/c2ccc(OC)cc2)NC1=O` (stereo not drawn) the inhibition was -7.8%. For `Cc1ccccc1NC(=S)Nc1cccc2cnccc12`, the inhibition was 60.5% (active). With `Cc1ccc([N+](=O)[O-])cc1-c1[nH]c(-c2ccc(O)c(O)c2)nc1-c1ccccc1` the inhibition was 51.7% (active). Molecule `COc1ccc(NC(=O)Nc2ccc3nccnc3c2)cc1` has an inhibition of -6.9%. `C=CCOC(=O)C1=C(C)NC(=S)NC1/C=C/c1ccccc1` (stereo not drawn) was tested, and the inhibition was 2.3%. Work on `CC(OC(=O)c1ccc2ncsc2c1)C(=O)NCc1ccccc1` (stereo not drawn) yielded an inhibition of 15.5%. `CCc1c(C)sc(NC(=O)CSc2nc3c(c(C(F)(F)F)n2)CCc2ccccc2-3)c1C#N` was tested, and the inhibition was 0.3%. `CC(C)(Cc1ccc(O)cc1)NC(=O)CC(=O)N=Nc1c(O)[nH]c2ccc(Br)cc12` was tested, and the inhibition was 1.3%. `CSc1ccc(/C=C/c2ccc3cccc(O)c3n2)cc1` gave an inhibition of -33.5%. Work on `Fc1ccc(C2=CC(c3ccco3)n3ncnc3N2)cc1` (stereo not drawn) yielded an inhibition of -42.5%. `c1cc2c3c(cccc3c1)C(N1CCCCC1)=N2` was tested, and the inhibition was 33.9%. `Cc1sc(NC(=S)NC(=O)c2ccco2)c(C#N)c1C` was tested, and the inhibition was 4.5%. `CCN(CC)CCOC(=O)c1c(C)oc2ccc(OC)cc12` was tested, and the inhibition was -3.8%. With `O=C(Nc1cc(N2CCOCC2)ncn1)c1ccc(F)cc1` the inhibition was 5.3%. Molecule `O=C(NCc1ccc2c(c1)OCO2)c1ccc(N2CCCCCC2)c([N+](=O)[O-])c1` has an inhibition of 10.1%. Work on `CCCC(=O)N(c1ccc2oc(=O)sc2c1)S(=O)(=O)c1cccs1` yielded an inhibition of 3.6%. `O=C(O)Cc1c(C(=O)O)nnn1-c1cccc(C(F)(F)F)c1` gave an inhibition of -2.9%. In the case of `CCn1nc(CC(=O)Nc2nnc(CC(=O)N3CCCC3)s2)c2ccccc2c1=O`, the inhibition is reported as 50.5% (active). In the case of `Cc1cccc(-n2c(=O)c3c4c(sc3n3c(=S)[nH]nc23)CCC4)c1`, the inhibition is reported as -0.7%. `Cc1cc2c(C)cc(=O)oc2c2c1NCCC2` gave an inhibition of 25.3%. For `Cc1ccc(NC(=O)CN(C)C(=O)COc2cccc3cccnc23)cc1`, the inhibition was 73% (active). With `O=C(Cc1csc(N2CCOCC2)n1)N/N=C/c1ccc(O)c(O)c1O` the inhibition was 83.3% (active). In the case of `COc1cc(OC)c(-c2c3cc(O)c(=O)cc-3oc3cc(O)c(O)cc23)cc1OC`, the inhibition is reported as 73.9% (active). Work on `COc1cc2c(C#N)c(N3CCN(c4ccccc4OC)CC3)nc(N)c2c(N)n1` yielded an inhibition of 47.2%. Molecule `CC1=CC(C)(C)Nc2ccc(OC(=O)CN3C(=O)c4ccccc4C3=O)cc21` has an inhibition of 16.6%. Work on `Cc1cccc(OCC(=O)N/N=C\c2cn(C)c3ccccc23)c1` yielded an inhibition of 5.4%. Work on `COc1cccc(NC(=S)N2CCN(c3ccccn3)CC2)c1` yielded an inhibition of 12.3%. Molecule `CC(C(=O)Nc1ncccn1)(c1ccccc1)c1ccccc1` has an inhibition of 0.1%. Molecule `Cc1ccc(C(=O)Nc2ccccc2OC(F)F)cc1` has an inhibition of -0.1%. `COc1cc(CNc2ccc(N3CCCC3)cc2)cc(Cl)c1OC` was tested, and the inhibition was 76.9% (active). `Cc1nc2c(C(=O)NCCc3ccccc3)c[nH]n2c(=O)c1Cl` was tested, and the inhibition was 60.3% (active). `CN(CC(=O)NC(=O)NCc1ccccc1)Cc1ccc(Cl)c(Cl)c1` gave an inhibition of 14%.
